# Assay results taken from ChEMBL document CHEMBL4888484, “Replenishing the malaria drug discovery pipeline: Screening and hit evaluation of the MMV Hit Generation Library 1 (HGL1) against asexual blood stage Plasmodium falciparum ,using a nano luciferase reporter read-out” (2022).
# The campaign covered roughly 150,000 compounds. About 540 (0.36%) showed an effect of 50% or more. Many of the other results were omitted from the sample, so strong results are more common in it than they were.
# System: Plasmodium falciparum
# Assay: Primary screen in NF54 nanoGlo assay, in single point, at 2uM, 72h; a lower Z score goes with more inhibition
# Type: functional, Erythrocyte
# Settings: timepoint 72 hour
SMILES,% Inhibition [%],Z score
Clc1ccc(Cn2cc(CNCCCn3ccnc3)c3ccccc32)c(Cl)c1,98,-10.9
CC(C)NC[C@H](O)Cn1c(-c2ccccc2)ccc1-c1ccccc1,8,-1.24
Cc1noc2ncnc(N3CCCC3CC(O)c3cnn(C)c3)c12 (configuration not stated),4,-0.69
COc1nccnc1-c1cc(O)cc(CC[C@H]2CCCCN2)c1,-23,3.42
COc1cc(OC)cc(-c2c3c(O)nn(C(C)C)c3nc3[nH]c(=O)n(C)c23)c1,-3,0.3
Cc1c(Cl)cccc1NC(=O)c1sccc1S(=O)(=O)N1CCc2ccccc2C1,1,-0.1
CN1CCC(n2ncc3[nH]c(-c4ccc(C(F)(F)F)cc4)nc32)CC1,97,-17.43
Cc1cc2c(NC(=O)N(Cc3ccsc3)CC(C)C)cccc2nn1,-6,1.12
CO[C@H]1CCOC[C@@H]1NC1CCN(c2ncc3ccc(F)cc3n2)CC1,1,-0.16
CC(C)C(=O)NCCN(C)Cc1ccc(C#N)cc1Br,-19,2.19
CCNC(=O)N1CC[C@H](Oc2ccc3ccccc3n2)C1,57,-3
O=C(c1ccncc1F)N1CCCC[C@@H]1CCc1ccccn1,-23,2.29
CCOc1cc(-c2cc(-c3ccccc3O)nc3ccc4ccccc4c23)cc(Br)c1O,82,-8.45
CC(C)c1nccn1CC(=O)N(C)[C@@H](C)c1ccc(F)c(F)c1,-1,0.13
Cc1cc(NC(=O)c2ccccc2C(=O)c2ccc(Cl)cc2)ccc1N1CCCC1=O,-10,1.56
CC(C(=O)Nc1ccc(Cl)cn1)N1CCCC(c2ccn[nH]2)C1 (configuration not stated),5,-0.83
COc1ccc(-[n+]2c(-c3ccc(-c4ccccc4)cc3)cn3c2COCC3)cc1,58,-11.93
CC(C)(C)OC1CC(NCC(=O)NCC2CC2)C1(C)C (configuration not stated),-5,0.8
CC(C)c1nnc2c3ccccc3nc(N3CCN(C(=O)c4ccc(Cl)cc4)[C@@H](C)C3)n12,-1,0.12
O=C(Nc1c(C(=O)Nc2ccc(F)c(F)c2)oc2ccccc12)c1cc2ccccc2o1,-13,2.46
C[C@@H](c1ccccc1)n1c(NC(=O)c2ccc(Cl)cc2)c(S(=O)(=O)c2ccccc2)c2nc3ccccc3nc21,-15,1.3
Cc1ccc(C(=O)Nc2ccc(N3CCCN(C(=O)C4CCCC4)CC3)c(C(=O)N3CCCCC3)c2)cc1,-4,0.58
Cc1cccc(C(NC(=O)[C@@H]2CCCO2)C(F)(F)F)c1 (some centres not stated),-6,0.81
Cc1noc(CCCC(=O)N2CCN(C3CCCC3O)CC2)n1 (configuration not stated),-26,3
O=C(NC1=NN2C(=NC(c3ccc(Cl)cc3)=C[C@H]2c2ccc(F)cc2)N1)c1ccc(Cl)cc1,48,-9.04
O=C1NCCCOc2cccc(c2)[C@H]2c3ccc(cc3CCN2C(=O)CCN2CCOCC2)Oc2ccc(O)c1c2,39,-8.79

SMILES,% Inhibition [%],Z score
COCc1ncc(C)n1CC1CN(C(=O)CCc2ccccc2)C1,-10,1.37
Cc1ccccc1NC(=O)[C@H]1c2cccc[n+]2CC(=O)N1c1ccc2c(c1)OCO2,-9,1.37
CCOc1cc(CNCCCn2ccnc2)ccc1OCc1ccccc1,46,-2.57
Oc1cc(OCc2ccccc2F)ccc1-c1[nH]ncc1-c1ccccc1,52,-11.1
Cc1nn(-c2nc3ccccc3[nH]2)c2c1[C@@H](c1cccnc1)CC(=O)N2,68,-14.32
O=C(CNC(=O)OCc1ccccc1)Nc1ccc(F)cc1,37,2.05
O=C(NCCN1C(=O)COC1=O)c1cccs1,12,-2.12
CCCNS(=O)(=O)c1ccc(C(=O)N2C[C@H]3CC[C@@H](C2)N(C)C3)cc1,-7,1.2
O=C(N[C@@H]1CN(Cc2ccc(CO)o2)CCC[C@H]1O)c1ccc(OCc2ccccc2)cc1,26,-2.94
Cc1n[nH]c(=O)c2c1cnn2-c1ccc(F)cc1,20,-2.53
COc1ccc(CNc2nc(-c3nnc(-c4ccccc4)o3)nc3ccccc23)cc1,55,-10.02
CCn1cnnc1NC(=O)c1cc(C)sn1,1,-0.12
CCn1ncc(C(CC(=O)c2ccccc2)CC(=O)c2ccccc2)c1C,-8,1.07
CCC[N+]1(CC#CC2(O)CCCCC2)CCOCC1,-9,1.67
CCc1ccc(CN2CCC[C@H](CNC(=O)c3ccc[nH]3)C2)nc1,-4,0.44
CC(C)(C)c1ccc(=O)n(CC2CN(c3cnsn3)C2)n1,-16,2.38
Cc1n[nH]c(C)c1CCCNC(=O)[C@@H]1Cc2ccccc2CN1C,-7,1.24
Cc1ccc(CN2C[C@@H](CO)[C@H](NC(=O)C3CCC3)C2)o1,-6,0.86
Cc1cccc(OCC(O)CNC2C3CCCOC3C2(C)C)c1 (configuration not stated),-10,0.93
C[C@@H](C1CC1)N(C1CC1)S(=O)(=O)c1cccc2c1N=S=N2,38,-0.53
CCS(=O)(=O)N1CCC(N2C(=O)[C@@H]3CC[C@@H](c4ccccc4)N3C2=O)CC1,42,0.94
CCn1nccc1C=C(C)c1ncccn1,1,-0.23
Cc1cc(C)cc(N(CCC#N)C(=O)CN2CCC[C@H]2c2ccc3c(c2)OCCCO3)c1,-2,0.18
CCn1c(N2CCC[C@H](C(=O)NCc3cccc(Cl)c3)C2)cc(=O)n(C)c1=O,-20,3.09
Cc1ccc(Nc2nc(N)nc(Cn3cnc(C)c3C)n2)cc1,-3,0.51
